Laboratory results taken from PubChem BioAssay.
Active and inactive are the calls of the source.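 How the source made its calls, unless noted: active means compound raises insulin release from rat beta cells at 5 mM glucose, no numeric limit stated; inactive means the rest.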 Starred links: 1 amine or outer side, 2 acyl side, 3 side chain; linkers in the order of their positions; H or OH if unused. Positions of bridges follow the written chain, without caps; N, C: chain ends. Non-standard residues stand in square brackets, D forms with d. Residues, ends and D or L forms follow the SMILES beside them. ξ: configuration not given here. *: point of attachment. ΔAla(3-NHCONH2) = NC(=O)NC=C(N)C(=O)O; X1 = NC1=NCCC(C(N[*:1])C(=O)[*:2])N1; ξβ3hOrn = NCCCC(N)CC(=O)*; Dap = NC[CH](N)C(=O)O

Legend:
[1] = stimulators of nuclear beta-catenin in C2C12, primary screen, imaging, WNT3A-conditioned medium, mouse C2C12, NPC library (AID 1117326; in the data active means nuclear beta-catenin stimulation mostly above about 4.2%, no sharp cut-off; inactive means mostly below about 10%; further: reference of the scale not given here); settings: stronger effect = higher value
[2] = stimulators of insulin release from INS-1E, primary screen, cell-based, 5 mM glucose, NPC library (AID 1117329); settings: rat INS-1E insulin secretion, at 10 µM, stronger effect = higher value; further: reference of the scale not given here
[3] = growth inhibition of GSK3B-pretreated HCT116 cells – cell-based, CellTiter-Glo, 0.2 to 20 µM (AID 1117336;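 active means compounds lowering colon cancer cell viability after pretreatment blocking the GSK3B kinase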); settings: HCT116 viability after GSK3B inhibitor, at 20 µM, stronger effect = higher value
[4] = inhibition of endothelial tube formation, primary screen, imaging, VEGF stimulated, CD31 staining, tube area, NPC library (AID 1117340;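 active means compound that reduces growth-factor-driven endothelial tube area in a mixed cell culture, no cutoff stated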); settings: VEGF-stimulated ADSC/ECFC co-culture, at 10 µM, stronger effect = higher value
[5] = glucagon-like peptide 1 release enhancers, primary assay, NCI-H716 cell line, NPC library (AID 1117341;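 active means compound raises GLP1 secretion from the human gut endocrine cells, with no numeric limit stated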; further: reference of the scale not given here); settings: NCI-H716 cells, at 10 µM, stronger effect = higher value
[6] = HCT116 colon cancer cell growth inhibition, primary screen, CellTiter-Glo luminescence, NPC library (AID 1117342;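 active means compounds that lower survival of HCT116 colon cancer cells in the luminescence readout, no numeric limit stated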); settings: at 20 µM (top of the series)
[7] = CellTiter-Glo luminescent readout of SW480 viability loss, NPC library primary (AID 1117343;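 active means compounds that lower viability of the colon cancer cells in the luminescence readout, with no numeric limit stated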); settings: CellTiter-Glo luminescence; at 20 µM (top of the series)
[8] = decreased DLD-1 cellular survival, CellTiter-Glo luminescent readout, NPC compound collection, primary HTS (AID 1117346;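 active means compounds that lower survival of DLD-1 colon cancer cells in the luminescence readout, no cutoff given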); settings: DLD-1 viability, CellTiter-Glo luminescence; at 20 µM (top of the series)

Row | SMILES | nuclear beta-catenin stimulation ([1]; at 10 µM) | nuclear beta-catenin stimulation ([1]; stimulation, at 2 µM) [%] | insulin secretion stimulation [2] | viability decrease [3] | tube area decrease [4] | GLP1 secretion stimulation [5] | inhibition of viability [6] | viability decrease (inhibition) [7] | viability decrease (inhibition) [8]
1 | NCCCC(N)CC(=O)NCC1NC(=O)C(CO)NC(=O)C(N)CNC(=O)C(C2CCN=C(N)N2)NC(=O)C(=CNC(N)=O)NC1=O (stereo not drawn) (H-[Dap]S[Dap](ξβ3hOrn)[ΔAla(3-NHCONH2)][X1]; lactam 1-C; configuration not given here) | 0.2% (inactive) | 1.8 | -0.9% (inactive) | 3.9% (inactive) | -1% (inactive) | -1.3% (inactive) | -22.2% (inactive) | -3.4% (inactive) | -12% (inactive)
2 | CCCCCCCCCCCC[N+](C)(C)Cc1ccccc1 | 7.4% (inactive) | -1.2 | 1.9% (inactive) | 99.3% (active) | 108% (active) | -2.1% (inactive) | 99.6% (active) | 78.1% (active) | 101% (active)
3 | Cc1cccc(C)c1OCC(=O)N[C@@H](Cc1ccccc1)[C@@H](O)C[C@H](Cc1ccccc1)NC(=O)[C@H](C(C)C)N1CCCNC1=O | 2% (inactive) | -0.1 | 2.4% (inactive) | 67.4% (active) | 2% (inactive) | 1.5% (inactive) | 43.5% (inactive) | 80.2% (active) | 73.5% (active)
4 | CC(=O)N1CCN(c2ccc(O)cc2)CC1 | 1.7% (inactive) | -1.5 | -0.1% (inactive) | 73.5% (active) | -25.3% (inactive) | 3.8% (inactive) | 38.5% (inactive) | 101% (active) | 34.4% (inactive)
5 | O=c1[nH]c2ccccc2c(=O)n1CCCl | 3.3% (inactive) | 1.4 | 1.3% (inactive) | 41.6% (inactive) | -18.9% (inactive) | 2.8% (inactive) | 30.4% (inactive) | 50.6% (active) | 20.2% (inactive)
6 | NC(=O)C[C@H](N)C(=O)O | 3% (inactive) | 1.1 | -1.3% (inactive) | -1% (inactive) | -19.4% (inactive) | 2.4% (inactive) | 0.3% (inactive) | 0.2% (inactive) | 5.4% (inactive)
7 | CN(CC1(C)CCCO1)S(=O)(=O)c1ccc(Cl)c(S(N)(=O)=O)c1 (stereo not given) | -0.8% (inactive) | -1.9 | 2% (inactive) | -0.1% (inactive) | -8.9% (inactive) | 2.8% (inactive) | 12.4% (inactive) | -9.7% (inactive) | 2.2% (inactive)
8 | CCCCCCCCOc1ccc(C(=O)c2ccccc2)c(O)c1 | 1% (inactive) | 0.6 | -2.1% (inactive) | -6.85% (inactive) | -7.2% (inactive) | 0.4% (inactive) | -7.5% (inactive) | -0.5% (inactive) | 6.1% (inactive)
9 | O=C(/C=C/c1ccccc1)OCc1ccccc1 | 1.3% (inactive) | 0.1 | -0.1% (inactive) | -14.9% (inactive) | 3% (inactive) | -1.3% (inactive) | 5.05% (inactive) | 19.3% (inactive) | 7.4% (inactive)
10 | CO[C@@]1(NC(=O)CSC[C@@H](N)C(=O)O)C(=O)N2C(C(=O)O)=C(CSc3nnnn3C)CS[C@@H]21 | 0.6% (inactive) | -1.7 | 2.6% (inactive) | 4.5% (inactive) | -11.8% (inactive) | -0.5% (inactive) | -0.6% (inactive) | -15.3% (inactive) | 3.1% (inactive)
11 | CCc1cc2cc(OC)c(OC)cc2c(Cc2ccccc2)n1 | 7.1% (inactive) | 3.1 | 15.8% (inactive) | 46.2% (inactive) | 18.5% (inactive) | 3.6% (inactive) | 41.3% (inactive) | -9.7% (inactive) | 25.5% (inactive)
12 | C#CC(C)(CC)OC(=O)c1ccccc1C(=O)O (stereo not given) | 3.1% (inactive) | 1.3 | -0.2% (inactive) | -19% (inactive) | -5.2% (inactive) | 3.4% (inactive) | 5.2% (inactive) | 11.9% (inactive) | -12.1% (inactive)
13 | Cc1cc(N)c2cc(NC(=O)Nc3ccc4nc(C)cc(N)c4c3)ccc2n1 | 2.4% (inactive) | -2.2 | 8.1% (inactive) | 54.4% (active) | -0.3% (inactive) | 32.3% (active) | 64% (active) | 144% (active) | 94.2% (active)
14 | CN1CC(=O)NC1=N | -0.7% (inactive) | 1.5 | 4.1% (inactive) | -24% (inactive) | 21.3% (inactive) | 0.9% (inactive) | -3.43% (inactive) | -155% (inactive) | -6.6% (inactive)
15 | O=C(O)CNC(=O)CNC(=O)CNC(=O)CSC(=O)c1ccccc1 | -0.8% (inactive) | -1.6 | 1.2% (inactive) | -1.9% (inactive) | -8.3% (inactive) | 4.6% (inactive) | 0.6% (inactive) | 12.5% (inactive) | 14.5% (inactive)
